Source: the supplement of paper PMC7366291
Structures can show the parent of a compound that is named as a salt. ± gives the standard deviation of the averaged measurements.

These compounds were tested on Danio rerio Tg(wt1b:EGFP) embryo, pronephros (assay: glomerular width (mean of left and right), fold change vs DMSO control; higher = wider glomerulus). Conditions: 25 µM; exposure: 24-48 hpf.
In short: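 Dechorionated Tg(wt1b:EGFP) zebrafish embryos were incubated at 28.5°C from 24 to 48 hpf with 25 μM compound in HEPES-buffered E3 containing 0.5% DMSO and 0.003% PTU. Distances and angles between 16 manually set points on maximum projections of dorsal pronephros images were measured in Fiji, with values over 2 SD from the feature mean excluded. Each feature is a fold change relative to the mean of same-day DMSO-treated embryos.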

SMILES	glomerular width
CS(=O)(=O)c1ccc(C2=C(c3ccccc3)C(=O)OC2)cc1 [Rofecoxib]	0.974 ± 0.11
C[C@]12C=CC(=O)C=C1CC[C@@H]1[C@@H]2C(=O)C[C@@]2(C)[C@H]1CC[C@]2(O)C(=O)CO [Prednisone]	0.972 ± 0.03
CCOC(=O)c1ccc(OC(=O)CCCCCNC(=N)N)cc1 [Gabexate mesilate]	0.986 ± 0.011
Cc1cccc(Nc2ccccc2C(=O)O)c1C [Mefenamic acid]	0.617 ± 0.064
N#Cc1ccc(C(c2ccc(C#N)cc2)n2cncn2)cc1 [Letrozole]	1.023 ± 0.0059
Cc1cccc(C)c1NC(=O)CN1CCN(CCCC(c2ccc(F)cc2)c2ccc(F)cc2)CC1 [Lidoflazine]	0.667 ± 0.014
CC(=O)OC[C@H]1O[C@@H]([S-])[C@H](OC(C)=O)[C@@H](OC(C)=O)[C@@H]1OC(C)=O.CCP(CC)CC.[Au+] [Auranofin]	0.789 ± 0.038
O=C(O)c1cccnc1 [Niacin]	1.04 ± 0.063
CCCOc1ccccc1-c1nc2[nH]nnc2c(=O)[nH]1 [Zaprinast]	0.99 ± 0.074
O=S(=O)(O)c1cc(O)ccc1O [Ethamsylate]	0.89 ± 0.079
CCCN(CCC)S(=O)(=O)c1ccc(C(=O)O)cc1 [Probenecid]	0.907 ± 0.091
C#C[C@]1(O)CC[C@H]2[C@@H]3CCc4cc(OC)ccc4[C@H]3CC[C@@]21C [Ethynylestradiol 3-methyl ether]	1.038 ± 0.0014
CCN(CC)CCNC(=O)c1cc(Br)c(N)cc1OC [Bromopride]	1.04 ± 0.015
c1ccc(C2CN3CCSC3=N2)cc1 (centres undefined) [Tetramisole hydrochloride]	1.05 ± 0.032
C[C@H](CCC(=O)O)[C@H]1CC[C@H]2[C@@H]3C(=O)C[C@@H]4CC(=O)CC[C@]4(C)[C@H]3CC(=O)[C@]12C [Dehydrocholic acid]	0.978 ± 0.07
O=C1CC2(CCCC2)CC(=O)N1CCCCN1CCN(c2ncccn2)CC1 [Buspirone hydrochloride]	1.02 ± 0.022
CC(C)Nc1cccnc1N1CCN(C(=O)c2cc3cc(NS(C)(=O)=O)ccc3[nH]2)CC1 [Delavirdine]	1.16 ± 0.017

SMILES	glomerular width
CC(C)(C(=O)c1cccnc1)c1cccnc1 [Metyrapone]	0.961 ± 0.039
O=C1CCC(N2C(=O)c3ccccc3C2=O)C(=O)N1 (centres undefined) [Thalidomide]	1.21 ± 0.078
C=C1c2c(Cl)ccc(O)c2C(=O)C2=C(O)[C@]3(O)C(=O)C(C(N)=O)=C(O)[C@@H](N(C)C)[C@@H]3[C@@H](O)[C@H]12.O=C(O)c1cc(S(=O)(=O)O)ccc1O [Meclocycline sulfosalicylate]	1.09 ± 0.091
NCCC[C@H](N)CC(=O)N[C@H]1CNC(=O)[C@H]([C@H]2C[C@H](O)NC(N)=N2)NC(=O)/C(=C/NC(N)=O)NC(=O)[C@H](CO)NC(=O)[C@H](CO)NC1=O [Viomycin sulfate]	0.86 ± 0.0024
O=C(O)CCC(=O)c1ccc(-c2ccccc2)cc1 [Fenbufen]	0.729 ± 0.11
C=CCOc1ccccc1OCC(O)CNC(C)C (centres undefined) [Oxprenolol hydrochloride]	1.002 ± 0.0059
O=C(O)c1cn(-c2ccc(F)cc2)c2cc(N3CCNCC3)c(F)cc2c1=O [Sarafloxacin]	1.08 ± 0.039
COc1ccc(CC2c3cc(OC)c(OC)cc3CC[N+]2(C)CCC(=O)OCCCCCOC(=O)CC[N+]2(C)CCc3cc(OC)c(OC)cc3C2Cc2ccc(OC)c(OC)c2)cc1OC (centres undefined) [Atracurium besylate]	0.944 ± 0.012
CCOCCn1c(N2CCCN(C)CC2)nc2ccccc21 [Emedastine]	0.979 ± 0.051
Cn1cnc2c1c(=O)[nH]c(=O)n2C [Theobromine]	0.947 ± 0.022
COc1ccc([C@@H]2CC(=O)c3c(O)cc(O[C@@H]4O[C@H](CO[C@@H]5O[C@@H](C)[C@H](O)[C@@H](O)[C@H]5O)[C@@H](O)[C@H](O)[C@H]4O)cc3O2)cc1O [Hesperidin]	0.938 ± 0.045
O=C(OCC(O)CO)c1ccccc1Nc1ccnc2cc(Cl)ccc12 (centres undefined) [Glafenine hydrochloride]	1.02 ± 0.04
COc1ccc(Cl)cc1C(=O)NCCc1ccc(S(=O)(=O)NC(=O)NC2CCCCC2)cc1 [Glibenclamide]	1.05 ± 0.023
CN(C/C=C/C#CC(C)(C)C)Cc1cccc2ccccc12 [Terbinafine]	1 ± 0.012
CN(C)CCOC1=Cc2ccccc2Sc2ccc(Cl)cc21 [Zotepine]	0.983 ± 0.065
CN1CCC(=C2c3ccccc3C=Cc3ccccc32)CC1 [Cyproheptadine hydrochloride]	0.94 ± 0.06
CCn1cc(C(=O)O)c(=O)c2ccc(C)nc21 [Nalidixic acid sodium salt]	1.11 ± 0.025
